Screen size: about 360,000 compounds; about 25,000 (6.9%) were called active. Inconclusive results (about 9%) are left out. The sample holds actives, similar compounds and a random draw of the others, so the mix is not that of the screen. A number with no mark means an inactive call. The call rests on the fitted dose curve; in most records, active means well fitted inhibition curve with a large enough effect; inconclusive means small, poorly fitted or top-dose-only effect; inactive means flat fitted curve, though single readings scatter.
target: Luciferin 4-monooxygenase (Photinus pyralis) (UniProt P08659); experiment: qHTS profiling assay for firefly luciferase inhibitor/activator using purifed enzyme and Km concentrations of substrates (counterscreen for miR-21 project); details: purified FLuc, luminescence inhibition; series mostly up to 57.5 µM; activity change, negative = inhibition: at the top concentration; further: nearly all actives have a fitted effect of over 55% in size;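 on activity change, negative = inhibition: plate controls were vehicle for no effect and reference inhibitor for full effect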
From the text: MLPCN Grant: 1 R21 NS059478-01 (miR-21 grant) Assay Provider: NCGC NCGC Assay Overview: Firefly (Photinus pyralis) luciferase is one of the most commonly used transcriptional reporters for a number of reasons. It is considered one of the more dynamically responsive reporters -that is, responsive to changes in reporter transcription - as it requires no post-translational modifications and is enzymatically active directly after protein synthesis (Wood, 1998). Additionally, the half-life of the luciferase protein is short relative to other reporter-gene products (Wood, 1995). Whereas reporters with long half-lives potentially allow for increased signal due to accumulation of reporter-gene product, once accumulated in the cell, dynamic changes in reporter-gene expression may be difficult to detect(Fan and Wood, 2007; Almond et al., 2004). It has been shown that wild-type P. pyralis luciferase has a half-life of approximately […] hours in mammalian cells (Thompson et al., 1991). Firefly luciferase reporter-gene assays are also generally considered one of the most sensitive assay types (Wood, 1995; Wood, 1998). Although light produced in a bioluminescence reaction is of lower intensity than that produced during fluorescence emission, this is offset by little to no background light inherent to luminescent assays. Thus the luciferase reporter can be expressed at much lower levels than fluorescent proteins while still providing robust signal. # However, it was initially observed, in 1991, by Thompson et al., that compounds that resemble the substrates of firefly luciferase (FLuc) can act as competitive inhibitors of the enzyme, and that these compounds, upon interaction with luciferase in the cell, can actually stabilize the protein and increase its half-life. Accumulated intracellular FLuc protein can be measured as an increase in luminescence signal, upon addition of detection reagents (which contain high concentrations of FLuc substrates) commonly used in high-throughput screening. In cell-based reporter gene assays that use FLuc as the reporter gene to quantitate the potential influence of a given compound against the target biology, this apparent increase in luminescence can mistakenly be interpreted as identification of a compound that is active against the target of interest. This is the case for the miR-21 FLuc reporter gene assay used to identify inhibitors of the miR-21 pathway (PubChem AID 2289) - compounds of interest will inhibit miR-21 biogenesis/expression or activity, and are identified by causing an increase in luminescence, due to increased FLuc translation. However, FLuc inhibitory compounds that stabilize the FLuc protein will give an identical read-out, making it difficult to distinguish compounds that are active against the target from those active against FLuc. Previous profiling work to determine the prevalence of compounds that affect FLuc enzymatic activity (PubChem AID 411) identified that ~3% of the MLSMR library (then at ~72K) inhibited FLuc. […] Since the MLSMR had grown to ~350K compounds, and since it was expected that a significant percentage of compounds found active in the miR-21 FLuc assay would be FLuc inhibitors, the library was screened for activity against FLuc using a biochemical assay of purified FLuc and KM concentrations of FLuc substrates (D-luciferin and ATP).
NCGC Assay Protocol Summary: Reagents: 50mM Tris acetate, pH 7.5; 10mM Mg acetate; 10uM D-luciferin (Sigma #L9504); 10uM ATP; 0.01% Tween-20; 0.05% BSA; 10nM P. pyralis luciferase (Sigma #L9506) Control compounds used were two known firefly luciferase inhibitors (compounds (2) and (5) in Auld et al., 2010), and DMSO. […]

Luciferin 4-monooxygenase (Photinus pyralis), sequence (P08659 whole entry, looked up): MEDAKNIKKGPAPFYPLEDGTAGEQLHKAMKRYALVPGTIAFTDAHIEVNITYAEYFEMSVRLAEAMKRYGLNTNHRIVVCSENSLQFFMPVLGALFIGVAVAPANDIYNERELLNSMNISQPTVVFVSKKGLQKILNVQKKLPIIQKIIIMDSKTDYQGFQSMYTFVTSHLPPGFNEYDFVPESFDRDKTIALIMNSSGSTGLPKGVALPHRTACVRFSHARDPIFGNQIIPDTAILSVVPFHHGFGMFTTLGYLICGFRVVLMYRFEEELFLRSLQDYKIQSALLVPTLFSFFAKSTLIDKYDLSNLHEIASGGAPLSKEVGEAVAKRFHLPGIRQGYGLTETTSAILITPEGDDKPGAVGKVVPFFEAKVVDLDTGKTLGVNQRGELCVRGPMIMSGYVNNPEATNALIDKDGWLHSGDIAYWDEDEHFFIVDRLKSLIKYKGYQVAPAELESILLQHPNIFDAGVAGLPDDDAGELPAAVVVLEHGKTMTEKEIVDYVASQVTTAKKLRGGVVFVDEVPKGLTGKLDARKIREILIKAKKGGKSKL

Point of comparison: `O=C(CN1C(=O)CC(c2ccccc2)S(=O)(=O)c2ccccc21)NC1CCCC1` (stereo not drawn), “activity change, negative = inhibition” value -2.16%. Against it:
- O=C(Nc1ccc(-c2csc(Nc3cccc(C(F)(F)F)c3)n2)cc1)c1cccc(C(F)(F)F)c1 — higher, 1.5%
- Cc1nc(CNS(=O)(=O)c2cccnc2)cs1 — higher, 0.166%
- COC(=O)c1ccc(NC(=S)Nc2cccc(C)n2)cc1 — higher, -0.516%
- O=C(Nc1nc(-c2cccnc2)cs1)c1ccccc1F — lower, -6.48%
- CC(=O)Nc1ccc(NC(=O)COc2ncnc3ccccc23)cc1 — higher, 2.39%
- c1csc(-c2cn3c(n2)SCC3)c1 — lower, -22.6%
- COc1ccc(Br)cc1C1CC(=O)Nc2c1c(C)nn2-c1nc(C)cc(C)n1 (stereo not drawn) — lower, -8.06%
- Cc1ccc(NC(=O)CSc2nc3c([nH]c4ccccc43)c(=O)n2-c2ccccc2)c(C)c1 — higher, -2.12%
- O=C(CN(C(=O)c1csnn1)c1cccc(Cl)c1)NC1CCCC1 — higher, 0.359%
- CCCCN(CC(=O)Nc1cccc(S(=O)(=O)N2CCCC2)c1)Cc1nc2ccccc2c(=O)[nH]1 — higher, -1.73%
- COC(=O)c1ccc(COC(=O)CNC(=O)c2cccc(OC)c2)o1 — lower, -18%
- CCOC(=O)c1scc(-c2ccc(C)cc2)c1S(=O)(=O)Nc1cc(C)ccc1C — lower, -14.5%
- Cc1ccc2nc(COc3ccccc3NC(=O)Nc3ccc(F)c(Cl)c3)cc(=O)n2c1 — lower, -18.2%
- CSc1nc(Nc2ccc(F)cc2)cc(-c2ccccc2)n1 — lower, -13%
- O=C(CN1C(=O)C2C3C=CC(C3)C2C1=O)Nc1nc(-c2ccccn2)cs1 (stereo not drawn) — lower, -3.95%
- CC(NC(=O)c1ccco1)C(=O)Nc1nc(-c2ccccn2)cs1 (stereo not drawn) — higher, 1.86%
- COC(=O)c1cc2occc2n1Cc1nc(-c2ccc(C)cc2)oc1C — higher, 4.5%
- COc1ccc2c(c1)C(NS(=O)(=O)OCC(Cl)(Cl)Cl)CCC2 (stereo not drawn) — higher, -1.13%
- COCCN(C(=O)CSCc1ccc(C)cc1)c1c(N)n(CC(C)C)c(=O)[nH]c1=O — higher, -1.29%
- CCOc1cccc(CC(=O)N2CCc3c([nH]c4ccccc34)C2c2ccc(OC)cc2)c1OCC (stereo not drawn) — lower, -2.95%
- Cc1cc(=O)c2cc(C(=O)Nc3cccc(C)c3C)ccc2[nH]1 — lower, -4.94%
- CCS(=O)(=O)N1CCc2cc(C(=O)NCc3ccc(C)cc3)ccc21 — lower, -5.13%
- COc1ccc(NC(=O)Cn2c(=O)cc(C)c3c(C)nn(-c4cccc(Cl)c4C)c32)cc1OC — higher, 4.01%
- COc1ccccc1N1CCN(C(=O)C(=O)N/N=C/c2ccccc2F)CC1 — higher, 4.07%
- CNCC(O)CN1CCN(c2ccccc2OC)CC1 (stereo not drawn) — higher, -0.912%
- COc1ccccc1/C=N/N1CCN(Cc2ccccc2Cl)CC1 — higher, -1.85%
- COc1ccccc1N1CCN(C2C(=O)c3ccccc3N2C(C)=O)CC1 (stereo not drawn) — lower, -18%
- CCOC(=O)CN1C(=O)N[C@@H](c2ccc(Br)cc2)C(C(C)=O)=C1C — higher, -0.544%
- Cc1oc(-c2ccccc2F)nc1CN1CCC(C(=O)NCCc2ccc(Cl)cc2)CC1 — lower, -14.6%
- CN(Cc1ccccc1)C(=O)c1cc2c(=O)n(C)c3ccccc3c2s1 — lower, -13.9%
- Cc1[nH]c2ccccc2c1C(c1ccccc1)c1cccs1 (stereo not drawn) — lower, -7.8%
- Cc1cccc(N2CCN(C(=O)c3ccc4c(c3)CCN4S(=O)(=O)c3ccccc3)CC2)c1C — higher, -1.27%
- Cc1ccc(Cn2cc(CCC(=O)NCc3ccc(OC(C)C)cc3)c3ccccc32)cc1 — higher, 3.04%
- CC(=O)Nc1ccc(OC(=O)COc2ccc(Br)cc2)cc1 — higher, -1.37%
- CSc1ccc(Cl)c(C(=O)OCC(=O)N2CCNC2=O)c1 — lower, -4.07%
- CC(=O)CSc1nnc(CSc2ncccn2)n1C1CCCCC1 — higher, -0.437%
- O=S(=O)(c1ccccc1)c1nc(-c2ccc(Cl)cc2Cl)oc1N1CCCCC1 — higher, -0.863%
- CC(NS(=O)(=O)c1ccc(OCC(=O)N2CCCC2)cc1)c1ccccc1 (stereo not drawn) — higher, 2.33%
- COc1ccc(S(=O)(=O)Nc2ccccc2C(=O)N2CCCC2)cc1C — higher, -1.28%
- COc1ccc(NS(=O)(=O)c2cc3c4c(c2)CC(=O)N4CCC3)cc1Cl — lower, -10.1%
- C(=N\n1cnnc1)/c1cccnc1 — higher, 0.209%
- O=C1/C(=C\c2cccnc2)CN(Cc2ccccc2)C/C1=C\c1cccnc1 — higher, 0.472%

With `Cc1ccccc1Nc1nc(-c2cccnc2)cs1` the Potency was 6.01 µM (active).
For `CC(=O)Nc1cccc(-c2cnc3ccccc3n2)c1`, the Potency was 12 µM (active).
With `Clc1ccc(Nc2nc(-c3cccs3)cs2)nc1` the Potency was 1.51 µM (active).
In the case of `CC(=O)Nc1cccc(-c2csc(Nc3cccc(C)n3)n2)c1`, the Potency is reported as 2.39 µM (active).
`c1ccc(Nc2nc(-c3ccncc3)cs2)nc1` was tested, and the Potency was 4.78 µM (active).
`Cc1cccc(Nc2nc(-c3ccccc3)cs2)n1` was tested, and the Potency was 3.79 µM (active).
In the case of `COc1ccccc1N1CCN(/N=C\C(Br)=C\c2ccccc2)CC1`, the Potency is reported as 16.9 µM (active).
With `COc1ccccc1N1CCN(/N=C/c2ccc(O)cc2O)CC1` the Potency was 7.57 µM (active).
`COc1ccc(S(=O)(=O)NC(C)c2ccccc2)cc1C(=O)N1CCCCC1` (stereo not drawn) was tested, and the Potency was 1.69 µM (active).
With `Cc1ccccc1C1=N/C(=C/c2cccnc2)C(=O)O1` the Potency was 8.49 µM (active).

Source: PubChem BioAssay AID588342 (National Center for Advancing Translational Sciences (NCATS), 2011)
